This passage reports outcome and AC50 results from PubChem BioAssay (EPA / NIEHS).

Inconclusive results are not listed. The source made the active and inactive calls. The calls were made as follows, unless noted: active = hit-call score of the fitted dose curve at least 0.9, where 1 is the maximum; inactive = score below 0.9.

Experiment [1] addresses Estrogen-related receptor gamma (Homo sapiens) (UniProt P62508). Kind of experiment: ATG_ERRg_TRANS: Attagene TRANS-FACTORIAL HepG2 Assay for human Estrogen-Related Receptor gamma (ERRg) (AID 2282977; active = hit-call score of the fitted dose curve at least 0.9, where 1 is the maximum;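 also: hits increase reporter signal over DMSO so potencies reflect activators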). The settings on record: HepG2 Attagene TRANS reporter, ERRg transactivation. Put shortly: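 Transient HepG2 transfectants, 24 h compound exposure, GAL4-UAS reporter mRNA by RT-PCR/6-FAM labelling/capillary electrophoresis; positive direction vs DMSO.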

The target in experiment [2] is Bile acid receptor (Homo sapiens) (UniProt Q96RI1). In words: ATG_FXR_TRANS: Attagene TRANS-FACTORIAL HepG2 Assay for Farnesoid X Receptor (FXR) (AID 2282979; active = hit-call score of the fitted dose curve at least 0.9, where 1 is the maximum;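 also: hits raise reporter mRNA above DMSO so AC50 marks FXR activation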). The settings on record: HepG2 Attagene TRANS FXR-GAL4 reporter transcription. Summed up: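 HepG2 cells were transiently transfected with GAL4-UAS reporters driven by chimeric NR-Gal4 proteins and dosed for 24 h. Reporter mRNA was quantified by RT-PCR, fluorescent labelling, HpaI digestion and capillary electrophoresis, with gain of signal scored versus DMSO.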
Bile acid receptor (Homo sapiens), sequence (Q96RI1 whole entry, looked up, the tested form may be a part): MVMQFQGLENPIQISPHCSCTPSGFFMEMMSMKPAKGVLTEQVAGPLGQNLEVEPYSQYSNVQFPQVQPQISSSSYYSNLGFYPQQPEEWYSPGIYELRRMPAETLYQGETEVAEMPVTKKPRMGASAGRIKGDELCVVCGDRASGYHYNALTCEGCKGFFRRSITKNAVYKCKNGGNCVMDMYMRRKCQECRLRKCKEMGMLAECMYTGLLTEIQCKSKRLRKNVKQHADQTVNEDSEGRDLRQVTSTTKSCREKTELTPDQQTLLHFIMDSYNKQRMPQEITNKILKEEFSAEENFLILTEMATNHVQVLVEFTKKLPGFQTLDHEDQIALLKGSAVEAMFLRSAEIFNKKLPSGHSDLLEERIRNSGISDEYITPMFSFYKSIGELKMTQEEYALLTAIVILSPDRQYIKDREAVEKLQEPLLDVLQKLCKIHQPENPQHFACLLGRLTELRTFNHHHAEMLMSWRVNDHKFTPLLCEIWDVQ

Experiment [3] addresses Oxysterols receptor LXR-alpha (Homo sapiens) (UniProt Q13133). In words: ATG_LXRa_TRANS: Attagene TRANS-FACTORIAL HepG2 Assay for human Liver X Receptor alpha (LXRa) (AID 2282980; active = hit-call score of the fitted dose curve at least 0.9, where 1 is the maximum). The note with it: HepG2 Attagene TRANS reporter, LXRa transactivation. Put shortly: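 HepG2 cells transiently transfected with GAL4-UAS reporter units for chimeric NR-Gal4 proteins, exposed to chemicals for 24 h. Reporter mRNA quantified by RT-PCR and capillary electrophoresis; gain of signal fitted relative to DMSO.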

Experiment [4] deals with Oxysterols receptor LXR-beta (Homo sapiens) (UniProt P55055). In words: ATG_LXRb_TRANS: Attagene TRANS-FACTORIAL HepG2 Assay for human Liver X Receptor beta (LXRb) (AID 2282981; active = hit-call score of the fitted dose curve at least 0.9, where 1 is the maximum). The settings on record: HepG2 Attagene TRANS GAL4-LXRb reporter, mRNA. Put shortly: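 HepG2 cells transiently transfected with multiple reporter transcription units carrying chimeric NR-Gal4 proteins acting on GAL4-UAS reporters; compound exposure 24 h. Reporter mRNA quantified by RT-PCR, 6-FAM labelling, HpaI digestion and capillary electrophoresis; gain of signal versus DMSO.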
Oxysterols receptor LXR-beta (Homo sapiens), sequence (P55055 whole entry, looked up, the tested form may be a part): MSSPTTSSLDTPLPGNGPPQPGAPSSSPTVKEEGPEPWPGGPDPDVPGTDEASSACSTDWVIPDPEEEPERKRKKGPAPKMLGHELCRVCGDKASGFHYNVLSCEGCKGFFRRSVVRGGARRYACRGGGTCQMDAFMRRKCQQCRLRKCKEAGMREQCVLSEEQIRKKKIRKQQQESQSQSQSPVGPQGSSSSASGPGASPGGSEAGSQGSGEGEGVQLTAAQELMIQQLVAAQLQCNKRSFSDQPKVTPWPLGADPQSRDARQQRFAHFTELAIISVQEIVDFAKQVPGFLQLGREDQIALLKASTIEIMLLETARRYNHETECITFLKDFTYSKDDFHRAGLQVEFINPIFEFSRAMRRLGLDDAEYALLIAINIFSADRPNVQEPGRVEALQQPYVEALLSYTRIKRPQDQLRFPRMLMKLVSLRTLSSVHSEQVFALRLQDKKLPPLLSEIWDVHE

In experiment [5] the target is Hepatocyte nuclear factor 4-alpha (Homo sapiens) (UniProt P41235). Kind of experiment: ATG_HNF4a_TRANS: Attagene TRANS-FACTORIAL HepG2 Assay for human Hepatocyte Nuclear Factor 4 alpha (HNF4a) (AID 2282982; active = hit-call score of the fitted dose curve at least 0.9, where 1 is the maximum). The note with it: HepG2 HNF4a transactivation reporter, mRNA readout. Summed up: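 HepG2 cells transiently transfected with multiplexed GAL4-UAS reporter units responsive to chimeric NR-GAL4 proteins; compound exposure 24 h. Reporter mRNA quantified by RT-PCR, 6-FAM labelling, HpaI digestion and capillary electrophoresis; gain of signal versus DMSO baseline.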
Hepatocyte nuclear factor 4-alpha (Homo sapiens), sequence (P41235 whole entry, looked up, the tested form may be a part): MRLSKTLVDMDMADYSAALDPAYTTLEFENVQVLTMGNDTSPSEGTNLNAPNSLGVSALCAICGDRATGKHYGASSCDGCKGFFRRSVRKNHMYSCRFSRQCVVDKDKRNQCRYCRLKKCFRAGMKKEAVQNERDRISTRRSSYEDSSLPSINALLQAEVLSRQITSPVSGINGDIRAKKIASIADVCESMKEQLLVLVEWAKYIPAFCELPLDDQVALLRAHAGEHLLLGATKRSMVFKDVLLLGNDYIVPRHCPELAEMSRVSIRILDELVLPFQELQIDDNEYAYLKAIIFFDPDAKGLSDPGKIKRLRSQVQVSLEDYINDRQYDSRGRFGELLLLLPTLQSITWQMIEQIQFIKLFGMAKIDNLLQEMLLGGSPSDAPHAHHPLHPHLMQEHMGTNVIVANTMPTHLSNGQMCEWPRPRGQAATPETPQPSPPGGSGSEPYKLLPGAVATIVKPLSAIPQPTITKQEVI

Experiment [6] can be described thus: ATG_M_06_TRANS: Attagene TRANS-FACTORIAL HepG2 Assay for M06 Transcription Factor (Internal Marker) (AID 2282983; active = hit-call score of the fitted dose curve at least 0.9, where 1 is the maximum;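 also: reporter transcript level by RT-PCR then capillary electrophoresis fluorescence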). The settings on record: HepG2 Attagene TRANS M06 internal marker reporter. Put shortly: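 HepG2 cells transiently transfected with GAL4-UAS multiple reporter units, dosed 24 h. Reporter RNA reverse-transcribed, PCR-amplified, 6-FAM-labeled, HpaI-digested and quantified by capillary electrophoresis; this internal-marker signal fitted upward relative to DMSO.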

The target of experiment [7] is Nuclear receptor subfamily 4 group A member 2 (Homo sapiens) (UniProt P43354). Kind of experiment: ATG_NURR1_TRANS: Attagene TRANS-FACTORIAL HepG2 Assay for human Nuclear Receptor Related Protein 1 (NURR1) (AID 2282985; active = hit-call score of the fitted dose curve at least 0.9, where 1 is the maximum). The note with it: HepG2 Attagene TRANS reporter, mRNA readout. Summed up:
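HepG2 cells transiently transfected with GAL4-UAS reporter units and chimeric NR-Gal4 constructs; chemical exposure 24 h. Reporter mRNA quantified by RT-PCR, fluorescent labelling and capillary electrophoresis; gain of signal fitted relative to DMSO baseline.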

Experiment [8] has as its target Transcriptional activator Myb (Homo sapiens) (UniProt P10242). In words: ATG_Myb_CIS: Attagene CIS-FACTORIAL HepG2 Assay for human Myeloblastosis (Myb) Proto-Oncogene Transcription Factor (AID 2282986). The settings on record: HepG2 Attagene CIS-FACTORIAL Myb reporter transcription; actives raise or lower the signal. Put shortly: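 Multiplexed cis-reporter system in HepG2: transient transfection, 24 h treatment, mRNA readout by RT-PCR and capillary electrophoresis. Both increases and decreases are scored versus DMSO negative control.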

The target in experiment [9] is Nuclear respiratory factor 1 (Homo sapiens) (UniProt Q16656). Kind of experiment: ATG_NRF1_CIS: Attagene CIS-FACTORIAL HepG2 Assay for human Nuclear Respiratory Factor 1 (NRF1) Orphan Gene (AID 2282987). The note with it: HepG2 NRF1 cis-element reporter, Attagene multiplex; actives raise or lower the signal. Summed up: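 Endogenous factor activity was captured via cis-element-driven reporter transcripts in HepG2 cells. Following 24 h chemical treatment, transcripts were quantified by RT-PCR and capillary electrophoresis.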
Nuclear respiratory factor 1 (Homo sapiens), sequence (Q16656 whole entry, looked up): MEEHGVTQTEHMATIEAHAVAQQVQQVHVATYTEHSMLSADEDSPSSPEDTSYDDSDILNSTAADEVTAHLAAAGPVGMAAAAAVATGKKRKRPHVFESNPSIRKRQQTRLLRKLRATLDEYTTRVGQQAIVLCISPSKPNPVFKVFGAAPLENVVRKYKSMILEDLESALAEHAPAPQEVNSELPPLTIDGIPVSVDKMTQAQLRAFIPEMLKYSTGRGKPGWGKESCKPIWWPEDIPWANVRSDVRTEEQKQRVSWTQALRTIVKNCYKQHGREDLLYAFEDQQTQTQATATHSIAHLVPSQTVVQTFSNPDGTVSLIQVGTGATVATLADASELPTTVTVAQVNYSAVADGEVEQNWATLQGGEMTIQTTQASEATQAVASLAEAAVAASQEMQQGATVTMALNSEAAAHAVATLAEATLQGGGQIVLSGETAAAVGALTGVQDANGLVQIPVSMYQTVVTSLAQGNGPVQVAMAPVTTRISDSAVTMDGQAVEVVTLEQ

Experiment [10] can be described thus: ATG_NFI_CIS: Attagene CIS-FACTORIAL HepG2 Assay for human Nuclear Factor I (NFI) (AID 2282989). The settings on record: HepG2 cis-regulatory reporter, NFI response element transcription; actives raise or lower the signal. Put shortly: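 After transient transfection of HepG2 with cis-promoter reporter constructs and 24 h dosing, RNA is reverse-transcribed, amplified, 6-FAM end-labelled and HpaI-digested before capillary analysis. Bidirectional curve fitting against DMSO.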

Experiment [11] concerns the target Myc proto-oncogene protein (Homo sapiens) (UniProt P01106). In words: ATG_Myc_CIS: Attagene CIS-FACTORIAL HepG2 Assay for human Myelocytomatosis (Myc) Proto-Oncogene Transcription Factor (AID 2282990). The settings on record: HepG2, Attagene cis-reporter transcription factor activity; actives raise or lower the signal. Summed up: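 HepG2 cells transiently transfected with multiple cis-promoter-driven reporter transcription units, so endogenous TF activity is read. After 24 h compound exposure, reporter mRNA was quantified by RT-PCR, 6-FAM labelling, HpaI digestion and capillary electrophoresis; bidirectional fit versus DMSO.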

A short description of experiment [12]: ATG_NF_kB_CIS: Attagene CIS-FACTORIAL HepG2 Assay for human Nuclear Factor Kappa B (NF-kB) (AID 2282991). The settings on record: HepG2 Attagene cis-factorial NF-kB reporter mRNA; actives raise or lower the signal. Summed up: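 After 24 h compound incubation, transfected HepG2 cells yield total RNA; reporter cDNA is PCR-amplified, end-labelled with 6-FAM, HpaI-digested and analysed on a genetic analyser. Endogenous factor activity, DMSO-referenced bidirectional fit.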

Experiment [13] can be described thus: ATG_NRF2_ARE_CIS: Attagene CIS-FACTORIAL HepG2 Assay for human Nuclear Factor Erythroid 2 Related Factor 2 (NFR2) response to Antioxidant Response Elements (ARE) (AID 2282992). The note with it: HepG2 Attagene ARE/NRF2 reporter, transcription factor activity; actives raise or lower the signal. Summed up: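 Cis-factorial assay: transfected HepG2 reporter library, 24 h dosing, mRNA readout via RT-PCR/CE; DMSO-referenced bidirectional analysis.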

The nature of experiment [14]: ATG_Oct_MLP_CIS: Attagene CIS-FACTORIAL HepG2 Assay for human Octamer-Binding Transcription Factor (Oct) (AID 2282993). The note with it: HepG2 Attagene cis-factorial Oct reporter, mRNA; actives raise or lower the signal. Put shortly:
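Cells of the HepG2 line express promoter-controlled reporter sequences whose mRNA levels, after 24 h treatment, are measured by RT-PCR and capillary electrophoresis. Increases and decreases are scored relative to DMSO.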

Experiment [15] can be described thus: BSK_3C_TissueFactor: BioMAP Diversity Plus: 3C Assay for Tissue Factor Biomarker Activity (AID 2282997). The settings on record: BioMAP 3C HUVEC, tissue factor biomarker readout; actives raise or lower the signal. Put shortly: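 HUVEC were treated 24 h, then surface tissue factor measured by ELISA and fitted bidirectionally against DMSO. Parallel SRB total-protein staining assessed overt cytotoxicity at the same time point.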

Experiment [16] is described as follows: BSK_3C_uPAR: BioMAP Diversity Plus: 3C Assay for Urokinase-type plasminogen activator receptor (uPAR) Biomarker Activity (AID 2282998). The note with it: BioMAP 3C HUVEC, uPAR biomarker ELISA; actives raise or lower the signal. Summed up:
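Endothelial primary cells of human umbilical vein origin received test chemical; 24 h later uPAR was assayed by ELISA. Fitting was bidirectional, DMSO as negative control.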

Experiment [17] concerns the target Glucocorticoid receptor (Homo sapiens) (UniProt P04150). In words: ATG_GR_TRANS: Attagene TRANS-FACTORIAL HepG2 Assay for human Glucocorticoid Receptor (GR) (AID 2282978; active = hit-call score of the fitted dose curve at least 0.9, where 1 is the maximum;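 also: activators score as hits since higher reporter transcript over DMSO is fitted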). The settings on record: HepG2 Attagene TRANS GR reporter, mRNA transcription. Put shortly: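 HepG2 transient transfection, multiple reporter units, GAL4-UAS under NR-GAL4 chimera control. 24 h treatment. Reporter mRNA by RT-PCR/CE fluorescence, DMSO as negative control.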

Experiment [18] concerns the target Cellular tumor antigen p53 (Homo sapiens) (UniProt P04637). In words: ATG_p53_CIS: Attagene CIS-FACTORIAL HepG2 Assay for human p53 Transcription Factor (AID 2282994). The note with it: HepG2 p53 cis-element reporter, Attagene mRNA; actives raise or lower the signal. Put shortly:
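Using HepG2 hepatoma cells carrying cis-acting multiplexed reporters, mRNA induction is detected after a 24 h exposure. Gain- and loss-of-signal responses are fitted relative to DMSO-treated cells.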

Experiment [19] is described as follows: BSK_3C_VCAM1: BioMAP Diversity Plus: 3C Assay for Vascular cell adhesion molecule 1 (VCAM1) Biomarker Activity (AID 2282999). The note with it: BioMAP 3C HUVEC, VCAM1 ELISA, cytokine-stimulated; actives raise or lower the signal. Summed up: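 Human umbilical vein endothelial cells were dosed with compound for 24 h, after which cell-surface VCAM-1 was quantified by ELISA. Bidirectional curve fitting used DMSO as negative control and activity baseline.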

Experiment [20] can be described thus: ATG_M_32_TRANS: Attagene TRANS-FACTORIAL HepG2 Assay for M32 Transcription Factor (Internal Marker) (AID 2282984; active = hit-call score of the fitted dose curve at least 0.9, where 1 is the maximum;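 also: transcript level of a background control reporter unit measured by RT-PCR and capillary electrophoresis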). The note with it: HepG2 Attagene TRANS M32 internal marker reporter. Summed up: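 HepG2 cells transiently transfected with multiple GAL4-UAS reporter transcription units, dosed for 24 hours; reporter mRNA quantified by RT-PCR, 6-FAM primer extension, HpaI digestion and capillary electrophoresis. Gain-of-signal fitted versus DMSO baseline; internal background-control marker.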

Glucocorticoid receptor (Homo sapiens), sequence (P04150 whole entry, looked up, the tested form may be a part): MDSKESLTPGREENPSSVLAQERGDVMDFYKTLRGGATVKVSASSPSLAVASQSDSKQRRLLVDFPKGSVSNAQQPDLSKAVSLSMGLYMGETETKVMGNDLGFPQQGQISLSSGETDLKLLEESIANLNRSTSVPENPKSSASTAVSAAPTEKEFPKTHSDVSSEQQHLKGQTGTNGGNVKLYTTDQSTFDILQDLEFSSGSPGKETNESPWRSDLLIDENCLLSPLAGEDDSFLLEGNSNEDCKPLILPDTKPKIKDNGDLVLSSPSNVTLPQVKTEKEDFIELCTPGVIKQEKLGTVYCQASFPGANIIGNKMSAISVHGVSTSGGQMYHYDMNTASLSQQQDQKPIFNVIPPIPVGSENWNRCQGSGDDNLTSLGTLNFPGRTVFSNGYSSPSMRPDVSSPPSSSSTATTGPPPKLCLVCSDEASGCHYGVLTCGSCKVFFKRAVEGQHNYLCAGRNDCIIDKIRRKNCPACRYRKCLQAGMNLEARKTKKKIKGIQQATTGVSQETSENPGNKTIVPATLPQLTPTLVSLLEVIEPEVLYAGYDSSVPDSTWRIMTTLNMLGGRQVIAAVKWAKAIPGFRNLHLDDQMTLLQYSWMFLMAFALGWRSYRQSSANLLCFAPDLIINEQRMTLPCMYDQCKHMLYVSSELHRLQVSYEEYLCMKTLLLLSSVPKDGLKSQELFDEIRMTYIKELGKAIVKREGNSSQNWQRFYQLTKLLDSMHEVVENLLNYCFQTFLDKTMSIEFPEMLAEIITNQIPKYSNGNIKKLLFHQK
Nuclear receptor subfamily 4 group A member 2 (Homo sapiens), sequence (P43354 whole entry, looked up, the tested form may be a part): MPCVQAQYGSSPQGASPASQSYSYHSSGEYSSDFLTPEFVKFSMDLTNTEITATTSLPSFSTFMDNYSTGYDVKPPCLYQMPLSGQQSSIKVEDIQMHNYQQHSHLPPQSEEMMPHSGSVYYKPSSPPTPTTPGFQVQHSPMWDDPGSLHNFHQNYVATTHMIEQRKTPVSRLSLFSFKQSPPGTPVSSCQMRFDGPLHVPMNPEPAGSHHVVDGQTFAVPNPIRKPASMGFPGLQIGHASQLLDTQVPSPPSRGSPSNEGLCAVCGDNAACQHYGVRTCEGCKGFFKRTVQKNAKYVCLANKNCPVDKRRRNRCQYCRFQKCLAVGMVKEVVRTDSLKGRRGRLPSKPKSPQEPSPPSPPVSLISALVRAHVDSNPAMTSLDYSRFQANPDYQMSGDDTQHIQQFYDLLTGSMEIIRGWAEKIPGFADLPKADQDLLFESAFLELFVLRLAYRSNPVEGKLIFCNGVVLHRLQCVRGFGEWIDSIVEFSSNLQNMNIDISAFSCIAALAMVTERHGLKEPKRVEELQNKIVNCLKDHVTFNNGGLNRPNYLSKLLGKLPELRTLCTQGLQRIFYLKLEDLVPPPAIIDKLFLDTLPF
Transcriptional activator Myb (Homo sapiens), sequence (P10242 whole entry, looked up): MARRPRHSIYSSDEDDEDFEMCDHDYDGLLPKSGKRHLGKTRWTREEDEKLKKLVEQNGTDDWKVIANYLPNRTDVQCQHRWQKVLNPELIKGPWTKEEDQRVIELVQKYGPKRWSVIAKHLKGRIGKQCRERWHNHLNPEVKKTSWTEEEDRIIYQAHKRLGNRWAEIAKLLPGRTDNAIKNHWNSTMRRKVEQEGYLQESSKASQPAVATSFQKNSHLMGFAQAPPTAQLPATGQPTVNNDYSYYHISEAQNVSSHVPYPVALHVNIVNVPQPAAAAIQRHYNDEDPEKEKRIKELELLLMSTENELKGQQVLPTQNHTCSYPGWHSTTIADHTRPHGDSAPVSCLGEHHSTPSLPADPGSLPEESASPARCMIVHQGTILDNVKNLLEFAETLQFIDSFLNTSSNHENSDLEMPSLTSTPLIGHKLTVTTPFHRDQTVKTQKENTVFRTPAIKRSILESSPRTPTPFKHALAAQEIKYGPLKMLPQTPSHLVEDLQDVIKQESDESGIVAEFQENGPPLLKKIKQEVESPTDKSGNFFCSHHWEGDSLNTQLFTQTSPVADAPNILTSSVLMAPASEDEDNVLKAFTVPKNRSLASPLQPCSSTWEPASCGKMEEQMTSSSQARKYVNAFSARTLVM
Estrogen-related receptor gamma (Homo sapiens), sequence (P62508 whole entry, looked up, the tested form may be a part): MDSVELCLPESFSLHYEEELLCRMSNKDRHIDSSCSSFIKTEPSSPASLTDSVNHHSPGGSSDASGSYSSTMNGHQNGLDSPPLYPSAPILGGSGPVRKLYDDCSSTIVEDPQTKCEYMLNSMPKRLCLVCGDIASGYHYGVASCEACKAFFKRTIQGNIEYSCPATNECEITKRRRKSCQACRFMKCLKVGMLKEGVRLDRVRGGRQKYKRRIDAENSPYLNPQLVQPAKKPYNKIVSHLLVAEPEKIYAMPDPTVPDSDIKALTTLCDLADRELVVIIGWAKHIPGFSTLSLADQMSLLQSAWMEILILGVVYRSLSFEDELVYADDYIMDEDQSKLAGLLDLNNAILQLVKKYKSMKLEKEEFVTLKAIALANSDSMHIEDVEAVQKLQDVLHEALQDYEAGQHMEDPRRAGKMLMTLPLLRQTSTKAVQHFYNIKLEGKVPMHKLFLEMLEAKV
Myc proto-oncogene protein (Homo sapiens), sequence (P01106 whole entry, looked up): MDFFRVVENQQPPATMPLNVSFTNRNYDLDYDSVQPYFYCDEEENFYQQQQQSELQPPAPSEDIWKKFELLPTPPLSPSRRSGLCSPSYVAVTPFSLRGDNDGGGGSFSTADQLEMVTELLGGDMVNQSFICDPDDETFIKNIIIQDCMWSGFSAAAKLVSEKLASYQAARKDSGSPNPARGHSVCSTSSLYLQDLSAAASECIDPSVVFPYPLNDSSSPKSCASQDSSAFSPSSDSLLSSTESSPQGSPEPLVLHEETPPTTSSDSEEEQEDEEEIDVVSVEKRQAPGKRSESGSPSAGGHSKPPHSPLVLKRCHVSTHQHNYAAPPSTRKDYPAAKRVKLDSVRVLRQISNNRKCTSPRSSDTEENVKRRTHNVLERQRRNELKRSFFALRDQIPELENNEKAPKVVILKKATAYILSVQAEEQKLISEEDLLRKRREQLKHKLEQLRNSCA

As for `OCC(O)CC(F)(F)C(F)(F)C(F)(F)C(F)(F)C(F)(F)C(F)(F)C(F)(F)C(F)(F)F` (centres undefined), the call in [1], in [2], in experiment [3], in experiment [4], in [5] and in [6] was inactive. Also, the call in [7], in experiment [8], in experiment [9], in experiment [10], in experiment [11] and in experiment [12] was inactive. The result in [13], in [14], in experiment [15] and in experiment [16] was inactive.
For the molecule `NC(=O)C(F)(F)C(F)(F)C(F)(F)F`, the molecule was called inactive in experiment [1], in [17], in [2], in [4], in experiment [5] and in experiment [6]. In addition, the molecule was classed as inactive in experiment [7], in experiment [8], in experiment [9], in experiment [10], in experiment [11] and in [12]. Further, the molecule was called inactive in [13], in experiment [14], in [18], in [15], in experiment [16] and in [19].
As for `O=C(Cl)C(F)(F)C(F)(F)C(F)(F)C(F)(F)C(F)(F)C(F)(F)F`, the molecule was called inactive in experiment [17], in experiment [2], in experiment [3], in [4], in experiment [5] and in experiment [6]. In addition, the molecule was classed as inactive in experiment [20], in experiment [7], in [8], in experiment [9], in experiment [10] and in experiment [11]. For the same molecule, the molecule was called inactive in experiment [12], in [15], in experiment [16] and in experiment [19]. Also, the AC50 in experiment [13] is 154 µM (active).
On to `OCCCCl`, for which the result in experiment [1], in experiment [17], in [6], in experiment [20], in [7] and in experiment [8] was inactive. The molecule was called inactive in [9], in [10], in [11], in [12], in [13] and in experiment [14]. Moreover, the result in [18] was inactive.
